# The list is not random: actives were taken first. Their share in the collection is about 6.9%.
# Giardia killer: Giardia lamblia killing; Giardia lamblia trophozoite viability; activity change, % at 7.66 µM, hits read low; 340,000 compounds, 0.15% hits; in the data active = activity change below about -80%; inconclusive = between about -30% and that limit;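 note: parasites exposed to compound for two days anaerobically before the ATP read; % is set by controls: 0 for no effect and ±100 for the full control effect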
#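 Trophozoites 100 cells/well + cpd; 48 hrs, 37 deg C, anaerobic. ATPLite 1-Step added, 15-30 min RT, luminescence read (ATP-based viability).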
# KB-3-1 tox: KB-3-1 parental cell cytotoxicity; KB-3-1 viability, CellTiter-Glo ATP luminescence, 72 h; Potency, µM (doses to about 46.1 µM), actives largely listed as cytotoxic; 400,000 compounds, 1.4% hits; note: potency is the fitted concentration of half-maximal effect; % is set by controls: 0 for no effect and ±100 for the full control effect; nearly all actives have a fitted effect of over 60% in size
#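 Parental KB-3-1 adenocarcinoma cells in phenol-red-free DMEM with 10% FBS were pin-treated with compounds at several concentrations, incubated 72 h at 37 °C, and viability read by CellTiter-Glo luminescence; concentration-effect curves were fitted after normalization.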
# KB-V1 cytotox: kills drug-selected multidrug resistant KB-V1 cells. KB-V1 MDR cells viability, CellTiter-Glo, 72 h. Potency, µM (top dose mostly 46.1 µM), hits mostly cytotoxic. 400,000 compounds, 3.4% hits. AID 1347076; note: potency is the fitted concentration of half-maximal effect; % is set by controls: 0 for no effect and ±100 for the full control effect; nearly all actives have a fitted effect of over 60% in size
#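 Potencies derive from concentration-effect curves fitted to normalized luminescence (CellTiter-Glo) of KB-V1 cells treated for 72 h at 37 degrees C in phenol-red-free DMEM containing 10% FBS.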
# MCF10A rerep: inducers of DNA re-replication in MCF 10A breast cells; AID 624296; 350,000 compounds, 2.9% hits; MCF 10A DNA re-replication, Hoechst nuclear intensity, 48 h; Potency, µM (top dose mostly 46.1 µM), inactives show at the highest dose activity, positive = re-replication, actives largely listed as activators; note: potency is the fitted concentration of half-maximal effect; % of control where 0% means no effect; nearly all actives have a fitted effect of over 50% in size
# ASM inhibitor: blocks human secretory acid sphingomyelinase. placental ASM, HMU-PC fluorogenic substrate, 60 min. Potency, µM (doses to about 57.5 µM), for the others: top-dose activity change, negative = inhibition, usual class: inhibitors. 340,000 compounds, 0.006% hits. AID 504937; note: potency is the fitted concentration of half-maximal effect
# Target sequence (P17405 47-631 limits assumed): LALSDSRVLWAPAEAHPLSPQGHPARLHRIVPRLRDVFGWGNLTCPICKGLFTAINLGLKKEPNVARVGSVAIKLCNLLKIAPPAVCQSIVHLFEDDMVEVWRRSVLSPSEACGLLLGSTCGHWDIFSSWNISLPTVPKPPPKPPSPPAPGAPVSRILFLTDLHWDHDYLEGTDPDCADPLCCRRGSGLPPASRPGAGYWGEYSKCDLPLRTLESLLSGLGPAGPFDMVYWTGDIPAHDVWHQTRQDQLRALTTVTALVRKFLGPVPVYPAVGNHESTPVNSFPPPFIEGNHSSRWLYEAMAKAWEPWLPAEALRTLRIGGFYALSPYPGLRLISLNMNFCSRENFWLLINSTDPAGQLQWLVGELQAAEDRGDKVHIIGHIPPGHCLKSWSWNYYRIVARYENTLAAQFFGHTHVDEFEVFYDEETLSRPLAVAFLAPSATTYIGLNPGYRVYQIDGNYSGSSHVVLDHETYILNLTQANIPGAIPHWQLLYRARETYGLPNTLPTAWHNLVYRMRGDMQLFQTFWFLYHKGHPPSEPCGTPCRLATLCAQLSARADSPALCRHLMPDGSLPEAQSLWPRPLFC
#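 qHTS format. ASM enzyme prepared from human placenta hydrolyses the fluorogenic substrate HMU-PC0 (9 uM final) over 60 min at 37 °C after a 10 min compound preincubation.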
# SW480 rerep: induces DNA re-replication in SW480 colon adenocarcinoma cells; SW480 DNA re-replication, Hoechst DNA content imaging, 48 h; Potency, µM (doses to about 46.1 µM), inactives show top-dose re-replication activation, hits mostly activators; 340,000 compounds, 1.8% hits; note: potency is the fitted concentration of half-maximal effect; % of control where 0% means no effect; nearly all actives have a fitted effect of over 55% in size
#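 DNA re-replication was detected as more nuclei of elevated Hoechst intensity after 48 hr exposure to compound (23 nL pinned per well of 250 cells).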
# The depositor's hits bear a star; i = inactive; ? = inconclusive; nt = no result given; [ ] = dose if it differs, or a comment. Unless noted, calls come from the whole dose curve; as a rule, active = well fitted curve in the direction sought with a large enough effect; inconclusive = small, poorly fitted or top-dose-only effect, or another doubt; inactive = no such curve, though single readings can be large; an effect the other way counts as inactive or inconclusive.
SMILES,Giardia killer,KB-3-1 tox,KB-V1 cytotox,MCF10A rerep,ASM inhibitor,SW480 rerep
CCOC(=O)c1ccc(NC(=O)CCc2c(C)nc3c(c(C)nn3C(C)(C)C)c2C)cc1,nt,i,?,nt,nt,nt
Cn1c(CSCc2ccc(F)cc2)nnc1SCC(=O)Nc1nccs1,-7.7,?,23.1µM*,7.2%,0.1%,-0.4%
CC(=O)N1CCCc2cc(S(=O)(=O)NCc3ccc(N(C)C)cc3)ccc21,nt,?,i,nt,nt,nt
CCC(C(=O)NC(C)(C)C)n1c(C(c2ccccc2)c2ccccc2)nc2ccccc21 (configuration not stated),nt,i,?,nt,nt,nt
CC(C)CC(CSc1ccc(Br)cc1)N1CCN(CC(C)C)CCC1=O (configuration not stated),-8.1,nt,nt,nt,nt,nt
COc1ccccc1-c1noc(-c2ccc(NCCc3ccccc3)c([N+](=O)[O-])c2)n1,nt,i,i,nt,nt,nt
CSc1ncc(C(=O)NCc2cccc(Br)c2)c(-c2ccccc2)n1,nt,i,i,nt,nt,nt
Cc1ccc(NC(=O)Cn2c(-c3ccc(F)cc3)cnc2SCC(=O)Nc2c(C)cccc2C)cc1,-5.6,i,i,4.61µM*,5.3%,?
CCC(=O)N1CCN(c2ccc(NC(=O)c3ccc(Br)o3)cc2)CC1,8.8,i,i,2.6%,7.3%,20.6µM*
COc1ccc(NC(=O)CSc2oc(-c3ccco3)nc2S(=O)(=O)c2ccc(Br)cc2)c(OC)c1,nt,i,i,nt,nt,nt
CCOC(=O)c1cnc(-n2nc(C)cc2C)nc1NC,-25.2,i,?,1.1%,-0.2%,?
Cc1cc(NC(=O)c2c(F)cccc2Cl)n(-c2nc3ccccc3[nH]2)n1,-8.5,i,i,10µM*,-15.9%,-4.7%[9.22 µM]
CCOC(=O)c1ccc(NS(=O)(=O)c2ccc3c(c2)OCCO3)cc1,nt,i,i,nt,nt,nt
O=C(Nc1ccc(Cl)c([N+](=O)[O-])c1)c1ccc(NCCCN2CCOCC2)c([N+](=O)[O-])c1,?,i,4.61µM*,?,-11.5%,2.91µM*
COc1cccc(-c2cnc3c(NC=O)cc(-c4ccccc4)cn23)c1,nt,5.17µM*,7.31µM*,nt,nt,nt
Cc1noc(C)c1C(=O)Nc1sc(C)c(-c2ccccc2)c1C#N,9.2,13µM*,4.11µM*,7.3%,1.2%,-0.7%
CCOC(=O)C1(Cc2ccccc2C(F)(F)F)CCN(Cc2ccc(COC)o2)CC1,5.5,18.4µM*,?,?,2.3%,29.2%
CC(=O)O[C@@H]1[C@@H](O)CN[C@@H]1Cc1ccccc1,-82.5*,nt,nt,nt,nt,nt
Cc1ccc(CNC(=O)c2cc(S(=O)(=O)N3CCCCC3)cn2C)cc1,nt,i,i,nt,nt,nt
O=c1[nH]c2ccccc2n1C1=CCCC1,-22.0,i,i,-10.2%,5.9%,-3.4%
Cc1c(C=O)ccc(N(C)C)c1C,nt,?,i,nt,nt,nt
Cc1ccc(C)c(N2CCN(C(=O)c3cc4c(C)nc5ccccc5c4o3)CC2)c1,-21.2,i,i,20.6µM*,-22.6%,-8.6%
Fc1ccc(C2c3cccn3CCN2C(=S)Nc2cccc(Br)c2)cc1 (configuration not stated),-3.6,?,?,23.1µM*,-3.9%,-0.9%
Cc1ccc(O)c(C(=O)c2cnc3c(c2)CN(CCC(C)C)C(=O)N3)c1,12.4,i,i,18.6%,39.1%,15.1%
CCc1nn(CC(=O)NCCc2ccc(Cl)cc2)c(=O)c2cc3ccccc3n12,nt,i,i,nt,nt,nt
CCOC(=O)C1CCCN(C(=O)c2ccc3nc(-c4cccc(OC)c4)oc3c2)C1 (configuration not stated),-7.8,5.8µM*,i,?,-2.0%,16.4µM*

# Source: PubChem BioAssay (National Center for Advancing Translational Sciences (NCATS))
